In the supplement of paper PMC6555819 one finds PBM binding z-score data, which are given here for seven sequences.

What all share (assay): PBM binding z-score (relative to random genomic background probes); higher = stronger binding; sequences stand for … in GC…GCGATTGACAGCGTAGAATGAAGG
Test [1] relates to FXR:RXRa (NR concentration 270 nM, RXRa partner concentration 90 nM). Put shortly: (§1)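 For binding z-scores, the reference was random background probes on custom Agilent 4×180K protein-binding microarrays. These arrays were incubated 1 h with ligand-free nuclear receptor dimers in PBS pH 7.4, 2% milk, 0.02% Triton X-100, 1 mM DTT, 0.2 mg/mL BSA and 0.4 mg/ml salmon testes DNA. Fluorescence was scanned after antibody detection of each partner (one per run) and regression-normalized.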

Test [2] concerns LXRa:RXRa (NR concentration 270 nM, RXRa partner concentration 90 nM). Put shortly: as §1
The test system of test [3] is LXRa homodimer (NR concentration 270 nM). Put shortly: as §1
Test [4] deals with LXRb:RXRa (NR concentration 270 nM, RXRa partner concentration 90 nM). Put shortly:
as §1

The subject of test [5] is LXRb homodimer (NR concentration 270 nM). Put shortly: as §1
Test [6] deals with PPARa:RXRa (NR concentration 270 nM, RXRa partner concentration 90 nM). Put shortly:
as §1

The test system of test [7] is PPARg:RXRa (NR concentration 180 nM, RXRa partner concentration 90 nM). Put shortly: as §1
For test [8], the system named is PPARg:RXRa 270nM:90nM, anti-RXR (NR concentration 270 nM, RXRa partner concentration 90 nM). Put shortly:
as §1

For test [9], the system named is PPARg:RXRa 30nM:10nM, anti-RXR (NR concentration 30 nM, RXRa partner concentration 10 nM). Put shortly:
as §1

Test [10] concerns PPARg:RXRa 90nM:30nM, anti-RXR (NR concentration 90 nM, RXRa partner concentration 30 nM). Put shortly:
as §1

Test [11] has as its system PPARg:RXRa DBDmut IVT, anti-RXR (DBD mutation: RXRa K156A/R161A, NR concentration 270 nM, RXRa partner concentration 90 nM). Put shortly: as §1
Test [12] deals with PPARg:RXRa IVT, anti-PPARg (NR concentration 270 nM, RXRa partner concentration 90 nM). Put shortly:
as §1

Test [13] deals with PPARg DBDmut:RXRa IVT, anti-PPARg (DBD mutation: PPARg1 K132A/R137A, NR concentration 270 nM, RXRa partner concentration 90 nM). Put shortly: as §1
The test system of test [14] is PPARg DBDmut IVT, anti-PPARg (DBD mutation: PPARg1 K132A/R137A, NR concentration 270 nM). Put shortly:
as §1

Test [15] deals with PPARg homodimer (NR concentration 180 nM). Put shortly:
as §1

Test [16] relates to PXR:RXRa (NR concentration 270 nM, RXRa partner concentration 90 nM). Put shortly:
as §1

Test [17] has as its system PXR homodimer (NR concentration 270 nM). Put shortly: as §1
For test [18], the system named is RARa:RXR (NR concentration 270 nM, RXRa partner concentration 90 nM). Put shortly: as §1
Test [19] has as its system RARa homodimer (NR concentration 270 nM). Put shortly: as §1
Test [20] concerns RARb:RXRa (NR concentration 270 nM, RXRa partner concentration 90 nM). Put shortly:
as §1

On to CCTACTGGGCCACGAAAGCTCATTGATTCAGTGA, for which the PBM binding z-score in [1] is -0.608; in [2], -0.413; in test [3], -0.683; in test [4] it was -1; in [5], -0.95; in test [6], -0.132. Besides, the PBM binding z-score in [7] is 1.08; in test [8], 1.15; in test [9], -0.145; in test [10], 0.162; in test [11], 5.87; in test [12], 5.08. In addition, the PBM binding z-score in test [13] was 0.172; in test [14], 0.266; in [15], -0.477; in test [16], -0.923; in [17], -0.798; in [18], -0.778. Also, the figures for the PBM binding z-score in test [19] and in test [20] were -0.375 and -0.0436, respectively.

As for TAGCCTAGGTCATGCTGGCCAGTATAGTGTCGGC, the PBM binding z-score in test [1] was 3.83; in [2], 3.03; in test [3], 0.0898; in [4] it was 1.88; in [5], -0.303; in [6], 3.25. The PBM binding z-score in test [7] is 1.99; in test [8] it was 2.15; in [9], 0.0868; in test [10] it was 1.11; in test [11] it was 1.89; in test [12], 3.11. The PBM binding z-score is 0.437 in test [13]; -0.89 in test [14]; 0.715 in test [15]; 1.16 in [16]; -0.737 in test [17]; 2.21 in test [18]. Besides, the PBM binding z-score in test [19] was -0.528; in test [20], 3.84.

In the case of GATACAAGGTCAAGGCCAGAGTACGCGTATTGAT, the PBM binding z-score in test [1] was 7.16; in test [2] it was 5.44; in test [3] it was 1.37; in [4], 4.03; in test [5], 0.481; in test [6] it was 5.49. In addition, the PBM binding z-score turned out to be 5.86 in test [7]; 5.56 in [8]; 2.28 in test [9]; 4.41 in test [10]; 3.92 in test [11]; 4.69 in test [12]. The PBM binding z-score turned out to be 1.01 in test [13]; 0.226 in test [14]; 2.18 in test [15]; 3.85 in [16]; 0.847 in test [17]; 4.27 in test [18]. In addition, the values for the PBM binding z-score in test [19] and in [20] were 0.975 and 5.35, respectively.

Consider TCTAGTTGGTCACGGAGGTCAGACACGACGGGTA, for which the PBM binding z-score in [1] amounted to 2.17; in [2] it was 2.33; in [3], 1.51; in test [4], 2.23; in test [5], 0.127; in test [6] it was 2.88. Besides, the PBM binding z-score came out at 2.45 in test [7]; 2.97 in [8]; 3.26 in test [9]; 3.11 in test [10]; 2.48 in test [11]; 3.14 in test [12]. Moreover, the PBM binding z-score is 0.816 in [13]; 0.0631 in test [14]; 2.07 in test [15]; 2.96 in test [16]; 0.703 in test [17]; 2.79 in [18]. The PBM binding z-score in test [19] came out at 0.955; in [20], 3.26.

For CCTAGCAGGCCAGGGTCACTTAAGCATTTCGCTT, the PBM binding z-score in [1] was 1.75; in [2], 1.64; in [3], -0.562; in test [4], 1.91; in [5], -1.39; in test [6], 2.77. Further, the PBM binding z-score in [7] was 0.597; in test [8] it was 1.54; in test [9], -0.349; in [10], 0.831; in test [11], 0.351; in [12], 1.01. Also, the PBM binding z-score was -1.25 in test [13]; -0.972 in [14]; 0.813 in test [15]; 2.15 in test [16]; -0.248 in [17]; 2.71 in test [18]. In addition, the results for the PBM binding z-score in test [19] and in test [20] were 0.0986 and 2.54, respectively.

Regarding TCTGCTAGGTCAATGATGGTCAGCTAATCTGCTA, the PBM binding z-score in test [1] is 2.48; in test [2] it was 2.82; in [3] it was -0.0629; in test [4], 1.38; in [5], -0.0652; in test [6] it was 2.69. The PBM binding z-score in [7] came out at 1.53; in test [8], 2.35; in [9], 1.77; in test [10], 2.05; in test [11] it was 3.8; in test [12], 3.49. The PBM binding z-score in test [13] is 0.246; in [14] it was -0.13; in test [15] it was 0.244; in test [16], 1.02; in test [17], -0.71; in test [18], 1.46. In addition, the results for the PBM binding z-score in [19] and in [20] were -0.32 and 3.72, respectively.

CCTGCTAGGTCAAGGTCAGCTAATCTACAGTATG: the PBM binding z-score in [1] was 4.87; in [2], 3.95; in test [3] it was 1.09; in test [4], 3.19; in test [5], 0.294; in [6] it was 4.45. Moreover, the PBM binding z-score in [7] came out at 3.7; in [8], 4.63; in test [9] it was 1.39; in [10] it was 3.47; in test [11], 4.9; in test [12] it was 4.64. The PBM binding z-score was 0.201 in test [13]; -0.28 in [14]; 2.21 in test [15]; 3.45 in test [16]; 0.401 in [17]; 3.88 in test [18]. In addition, the values for the PBM binding z-score in [19] and in test [20] were 1.15 and 5.09, respectively.
